The values that follow come from PubChem BioAssay (Tox21).

A short description of assay [1]: qHTS assay to identify small molecule antagonists of the sonic hedgehog signaling (Shh) pathway (AID 1259369). Also: nearly all actives have a fitted effect of over 45% in size. Also: potency is read from the fitted curve at half-maximal effect. The essentials: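 NIH/3T3-derived 3T3Gli1-Luc cells with stably integrated Gli1-Luc reporter were preincubated 4hr at 37 C, then given compounds in DMSO plus Shh conditioned medium and incubated 24hr. Firefly luciferase luminescence read after 30min reagent at room temperature.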
(In general: In qHTS, concentration-response curves come from the screen itself.)

The target in assay [2] is Estrogen receptor beta (Homo sapiens) (UniProt Q92731). Description: qHTS assay to identify small molecule agonists of the estrogen receptor beta (ER-beta) signaling pathway (AID 1259377; active = well fitted activation curve with a large enough effect in the signal ratio in the repeat runs, not every such curve was filed as active; the % refers to the signal ratio). The essentials:
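qHTS in ER-beta-UAS-bla HEK293T cells: 6 hr settling, then 16 hr compound at 37C, then LiveBLAzer substrate 2 h at RT before fluorescence reading.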

Assay [3] shares this target. Put plainly: qHTS assay to identify small molecule antagonists of the estrogen receptor beta (ER-beta) signaling pathway (AID 1259378; active = well fitted inhibition curve with a large enough effect in the signal ratio in the repeat runs, not every such curve was filed as active; the % refers to the signal ratio; also: potency is read from the fitted curve at half-maximal effect). The essentials:
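ER-beta-UAS-bla HEK293T cells in 2% charcoal-stripped FBS medium treated with compound plus 1nM final 17-beta-estradiol for 16 hr at 37C. Beta-lactamase reporter read by FRET substrate fluorescence after 2 hours at room temperature.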

A short description of assay [4]: qHTS assay to identify small molecule agonists of the estrogen receptor beta (ER-beta) signaling pathway - cell viability counter screen (AID 1259380; active = well fitted curve in the direction sought with a large enough effect in the repeat runs; an effect the other way counts as inactive or inconclusive; also: nearly all actives have a fitted effect of over 30% in size; also: potency is read from the fitted curve at half-maximal effect). The procedure, abridged: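 ER-beta-UAS-bla HEK293T cells in medium with 2% charcoal-stripped FBS were preincubated 6 hr at 37C, dosed with compound in DMSO for 16 hr, then after the bla read, CellTiter-Glo was added for 30 min at room temperature; luminescence recorded.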

For assay [5], the target named is Androgen receptor (Homo sapiens) (UniProt P10275). Description: qHTS assay to identify small molecule agonists of the androgen receptor (AR) signaling pathway in the presence of an antagonist (AID 1259381). Also: nearly all actives have a fitted effect of over 15% in size. Also: potency is read from the fitted curve at half-maximal effect. The procedure, abridged: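 MDA-kb2 human breast carcinoma cells carrying an MMTV-luciferase reporter (AR- and GR-responsive) were treated with compounds at 15 concentrations plus 3.0uM final nilutamide for 16hr at 37C without CO2; luminescence was read after ONE-Glo addition.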

Assay [6] deals with Estrogen receptor (Homo sapiens) (UniProt P03372). Description: qHTS assay to identify small molecule agonists of the estrogen receptor alpha (ER-alpha) signaling pathway in the presence of an antagonist (AID 1259383). Also: top concentration of the series differs between compounds; nearly all actives have a fitted effect of over 15% in size. The procedure, abridged: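 VM7Luc4E2 cells (endogenous full-length ER-alpha, 4×ERE-luciferase) were precultured 5 days in phenol red-free medium with 10% charcoal-stripped FBS, given 10.0nM ICI-182,780 (final), then treated with compounds at 15 concentrations for 22hr at 37C; luminescence read with ONE-Glo.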

Assay [7] can be described thus: qHTS assay to identify small molecule agonists or antagonists of the thyroid stimulating hormone receptor (TSHR) signaling pathway - wild type cell line counter screen (AID 1259384). The essentials: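 Wild-type Hek293 cells, 800/well, 18 h at 37C, then compound with Ro20-1724 for 30 min RT. cAMP by HTRF (cAMP-d2/anti-cAMP cryptate), 1 h RT, fluorescence read. 15 concentrations, triplicates.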

Assay [8] addresses Thyrotropin receptor (Homo sapiens) (UniProt P16473). Put plainly: qHTS assay to identify small molecule antagonists of the thyroid stimulating hormone receptor (TSHR) signaling pathway (AID 1259385). Also: nearly all actives have a fitted effect of over 20% in size. Also: potency is read from the fitted curve at half-maximal effect. The procedure, abridged: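 TSHR-HEK293 cells (800/well) plated 18 h, then compounds with Ro20-1724 and TSH at 1.5 ng/mL final, 30 min at room temperature. cAMP quantified by HTRF (cAMP-d2/anti-cAMP-cryptate, 1 h); 15 concentrations in triplicate.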

Assay [9] in a line: qHTS assay to identify small molecule agonists of the estrogen receptor alpha (ER-alpha) signaling pathway in the presence of an antagonist - cell viability counter screen (AID 1259386; active = well fitted curve in the direction sought with a large enough effect in the repeat runs; an effect the other way counts as inactive or inconclusive;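 also: cells exposed to compounds for 22 h at 37 °C before the viability read; nearly all actives have a fitted effect of over 30% in size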; also: potency is read from the fitted curve at half-maximal effect; as to activity change, negative = cytotoxicity: series mostly up to about 92 µM). The essentials: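 VM7Luc4E2 cells (endogenous full-length ER-alpha, 4×ERE-luciferase) were held 5 days in phenol red-free medium with 10% charcoal-stripped FBS, plated, then given 10.0nM ICI-182,780 and compounds at 15 concentrations for 22hr at 37C; viability read by CellTiter-Fluor fluorescence.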

The target in assay [10] is Progesterone receptor (Homo sapiens) (UniProt P06401). Description: qHTS assay to identify small molecule antagonists of the progesterone receptor (PR) signaling pathway (AID 1346795; active = well fitted inhibition curve with a large enough effect in the signal ratio in the repeat runs, not every such curve was filed as active; the % refers to the signal ratio; also: potency is read from the fitted curve at half-maximal effect). The essentials:
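Fluorescence intensity measured 2 hr after adding beta-lactamase FRET substrate to PR-UAS-bla HEK293T cells that had been co-treated 16 hr with compound and 1 nM R5020 (final concentration) in 2% charcoal-stripped FBS.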

Assay [11] can be described thus: qHTS assay to identify small molecule antagonists of the progesterone receptor (PR) signaling pathway - cell viability counter screen (AID 1346798; active = well fitted curve in the direction sought with a large enough effect in the repeat runs; an effect the other way counts as inactive or inconclusive; also: series mostly up to about 92 µM; nearly all actives have a fitted effect of over 50% in size). The procedure, abridged: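 CellTiter-Glo luminescence; PR-UAS-bla HEK293T, 3,000 cells/well; compound + R5020, 16 hr, 37C/5% CO2; 30 min RT before read.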
Assay [12] in a line: qHTS assay to identify small molecule agonists of the progesterone receptor (PR) signaling pathway - cell viability counter screen (AID 1346799). Also: nearly all actives have a fitted effect of over 45% in size. The essentials:
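In parallel with the beta-lactamase readout, cytotoxicity toward PR-UAS-bla HEK293T cells was measured by CellTiter-Glo luminescence following 16 hr compound incubation in 2% charcoal-stripped FBS medium.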

A short description of assay [13]: qHTS assay to identify small molecule antagonists of the TGF-beta/Smad signaling pathway - cell viability counter screen (AID 1346824; active = well fitted curve in the direction sought with a large enough effect in the repeat runs; an effect the other way counts as inactive or inconclusive; also: nearly all actives have a fitted effect of over 50% in size; also: potency is read from the fitted curve at half-maximal effect). The essentials:
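SBE-bla HEK 293T cells, incubated overnight, then compound plus 0.25 ng/mL TGF-beta1 (stock added) for 5 hr at 37 C. Viability was read in the same wells by CellTiter-Glo luminescence after 30 min at room temperature.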

A short description of assay [14]: qHTS assay to identify small molecule agonists of the TGF-beta/Smad signaling pathway - cell viability counter screen (AID 1346829; active = well fitted curve in the direction sought with a large enough effect in the repeat runs; an effect the other way counts as inactive or inconclusive; also: top concentration of the series differs between compounds; nearly all actives have a fitted effect of over 45% in size). The essentials:
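Here the cytotoxicity of library compounds is measured in SBE-bla HEK 293T cells treated for 5 hr, using CellTiter-Glo added to wells already read for the beta-lactamase reporter.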

The nature of assay [15]: qHTS assay to identify small molecule agonists of the TGF-beta/Smad signaling pathway (AID 1346859; active = well fitted activation curve with a large enough effect in the signal ratio in the repeat runs, not every such curve was filed as active; the % refers to the signal ratio; also: series mostly up to about 77 µM). The procedure, abridged:
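After overnight seeding, SBE-bla HEK 293T cells are dosed with compounds in DMSO and kept 5 hr at 37 C, 5% CO2. LiveBLAzer-type FRET substrate is then applied for 2 hr at room temperature.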

Assay [16] addresses Thyrotropin-releasing hormone receptor (Homo sapiens) (UniProt P34981). Description: qHTS assay to identify small molecule antagonists of the thyrotropin-releasing hormone receptor (TRHR) signaling pathway (AID 1346877; active = well fitted inhibition curve with a large enough effect in the repeat runs, not every such curve was filed as active; also: series mostly up to about 51 µM). The procedure, abridged: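 TRHR-expressing HEK293 cells were seeded, cultured 18 h at 37 °C, then loaded with calcium dye for 2 h. Compounds were pre-incubated 5 min at room temperature before 1 nM TRH (final) was added, and kinetic fluorescence was recorded for 3 min.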

The target is the same in assay [17]. Put plainly: qHTS assay to identify small molecule agonists of the thyrotropin-releasing hormone receptor (TRHR) signaling pathway (AID 1346891). Also: series mostly up to about 58 µM. The procedure, abridged:
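Compounds were tested as agonists at 15 concentrations, in triplicate, on TRHR-Hek293 cells; calcium-sensitive dye fluorescence was recorded for 3 min following addition.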

A short description of assay [18]: qHTS assay to identify small molecule antagonists of the estrogen receptor beta (ER-beta) signaling pathway - cell viability counter screen (AID 1259382; active = well fitted curve in the direction sought with a large enough effect in the repeat runs; an effect the other way counts as inactive or inconclusive; also: series mostly up to about 92 µM; nearly all actives have a fitted effect of over 55% in size). The essentials:
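ER-beta-UAS-bla HEK293T cells (2,000/well, 2% charcoal-stripped FBS) were pre-incubated 6 hr at 37C, then given compound plus 1nM final 17-beta-estradiol for 16 hr. Viability was read in the same wells by CellTiter-Glo luminescence after 30 min at room temperature.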

Assay [19] has as its target Progesterone receptor (Homo sapiens) (UniProt P06401). Description: qHTS assay to identify small molecule agonists of the progesterone receptor (PR) signaling pathway (AID 1346784). Also: nearly all actives have a fitted effect of over 30% in size. The essentials:
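Fluorescence from LiveBLAzer B/G FRET substrate cleavage (2 hr, RT) reported PR activation in PR-UAS-bla HEK 293T cells treated 16 hr at 37C/5% CO2 with compounds; medium contained 2% charcoal-stripped FBS.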

Assay [20] in a line: qHTS assay to identify small molecule agonists of the androgen receptor (AR) signaling pathway in the presence of an antagonist - cell viability counter screen (AID 1259379; active = well fitted curve in the direction sought with a large enough effect in the repeat runs; an effect the other way counts as inactive or inconclusive; also: nearly all actives have a fitted effect of over 25% in size; also: potency is read from the fitted curve at half-maximal effect; as to activity change, negative = cytotoxicity: series mostly up to about 92 µM). The essentials: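 MDA-kb2 human breast carcinoma cells (stable MMTV-luciferase, AR/GR responsive) were seeded 3,000 cells/well, pre-incubated 5 hr at 37C without CO2, then given 3.0uM nilutamide and compounds at 15 concentrations for 16 hr. Viability was read by CellTiter-Fluor fluorescence.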

Structures are written as SMILES. Unmarked numbers belong to inactive results. Records with an inconclusive call do not appear. Active and inactive are the calls of the source. Unless noted, calls follow the shape of the full dose curve.
% is scaled to controls: 0 for no effect and ±100 for the full control effect.

Chain of Estrogen receptor beta (Homo sapiens) (Q92731 whole entry, looked up): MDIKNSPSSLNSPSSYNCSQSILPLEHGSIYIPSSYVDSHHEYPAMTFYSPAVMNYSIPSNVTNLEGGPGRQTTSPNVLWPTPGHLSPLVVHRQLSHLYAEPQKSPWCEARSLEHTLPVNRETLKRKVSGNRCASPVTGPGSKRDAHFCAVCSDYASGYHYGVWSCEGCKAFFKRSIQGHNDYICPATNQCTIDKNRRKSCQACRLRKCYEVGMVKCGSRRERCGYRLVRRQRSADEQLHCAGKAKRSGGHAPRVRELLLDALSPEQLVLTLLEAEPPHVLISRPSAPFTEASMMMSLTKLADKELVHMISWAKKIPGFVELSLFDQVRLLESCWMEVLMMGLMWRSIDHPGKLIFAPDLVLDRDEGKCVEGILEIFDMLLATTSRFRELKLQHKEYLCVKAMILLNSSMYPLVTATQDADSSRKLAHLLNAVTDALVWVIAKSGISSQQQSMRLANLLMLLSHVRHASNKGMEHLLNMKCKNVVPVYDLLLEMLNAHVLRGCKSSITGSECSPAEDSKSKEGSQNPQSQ
Chain of Progesterone receptor (Homo sapiens) (P06401 whole entry, looked up): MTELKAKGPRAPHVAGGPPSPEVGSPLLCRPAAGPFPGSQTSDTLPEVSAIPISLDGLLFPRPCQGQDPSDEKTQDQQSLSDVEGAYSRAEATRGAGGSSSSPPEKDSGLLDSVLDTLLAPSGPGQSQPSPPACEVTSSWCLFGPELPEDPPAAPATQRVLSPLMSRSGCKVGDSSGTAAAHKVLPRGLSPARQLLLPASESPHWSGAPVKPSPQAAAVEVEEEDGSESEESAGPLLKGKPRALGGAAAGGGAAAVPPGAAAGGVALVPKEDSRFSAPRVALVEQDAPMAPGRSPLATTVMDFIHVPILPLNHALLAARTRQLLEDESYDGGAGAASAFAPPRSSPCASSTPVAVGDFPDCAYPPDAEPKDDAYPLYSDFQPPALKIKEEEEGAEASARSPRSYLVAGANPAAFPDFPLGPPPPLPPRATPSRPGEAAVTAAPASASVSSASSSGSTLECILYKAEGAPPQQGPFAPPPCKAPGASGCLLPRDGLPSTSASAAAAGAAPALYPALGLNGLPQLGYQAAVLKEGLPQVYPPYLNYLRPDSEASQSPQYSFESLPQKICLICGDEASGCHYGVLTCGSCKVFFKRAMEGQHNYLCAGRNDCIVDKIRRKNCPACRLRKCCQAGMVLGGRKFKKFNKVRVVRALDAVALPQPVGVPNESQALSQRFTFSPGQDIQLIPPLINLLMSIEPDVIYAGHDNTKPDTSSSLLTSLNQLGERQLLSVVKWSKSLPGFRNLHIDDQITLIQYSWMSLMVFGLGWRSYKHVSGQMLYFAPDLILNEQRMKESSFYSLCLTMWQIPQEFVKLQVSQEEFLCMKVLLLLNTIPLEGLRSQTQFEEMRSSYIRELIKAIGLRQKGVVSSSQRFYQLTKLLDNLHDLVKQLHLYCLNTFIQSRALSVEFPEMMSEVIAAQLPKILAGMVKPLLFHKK
Chain of Estrogen receptor (Homo sapiens) (P03372 whole entry, looked up): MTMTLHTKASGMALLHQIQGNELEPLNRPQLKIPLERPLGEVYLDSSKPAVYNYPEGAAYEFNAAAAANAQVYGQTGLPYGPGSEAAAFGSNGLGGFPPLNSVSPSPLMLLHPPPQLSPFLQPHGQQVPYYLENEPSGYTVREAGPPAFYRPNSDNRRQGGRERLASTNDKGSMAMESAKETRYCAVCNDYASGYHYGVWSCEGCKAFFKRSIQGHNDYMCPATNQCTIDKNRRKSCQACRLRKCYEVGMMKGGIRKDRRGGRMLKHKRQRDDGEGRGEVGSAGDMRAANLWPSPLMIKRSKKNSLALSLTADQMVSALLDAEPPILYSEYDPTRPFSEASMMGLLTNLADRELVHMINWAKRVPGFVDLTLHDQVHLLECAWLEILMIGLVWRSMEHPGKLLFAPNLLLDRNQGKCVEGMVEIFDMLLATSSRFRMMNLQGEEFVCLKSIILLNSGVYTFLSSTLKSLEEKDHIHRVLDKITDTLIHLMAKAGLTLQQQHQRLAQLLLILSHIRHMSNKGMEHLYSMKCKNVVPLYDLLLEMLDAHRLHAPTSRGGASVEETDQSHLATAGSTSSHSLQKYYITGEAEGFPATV
Chain of Thyrotropin receptor (Homo sapiens) (P16473 whole entry, looked up): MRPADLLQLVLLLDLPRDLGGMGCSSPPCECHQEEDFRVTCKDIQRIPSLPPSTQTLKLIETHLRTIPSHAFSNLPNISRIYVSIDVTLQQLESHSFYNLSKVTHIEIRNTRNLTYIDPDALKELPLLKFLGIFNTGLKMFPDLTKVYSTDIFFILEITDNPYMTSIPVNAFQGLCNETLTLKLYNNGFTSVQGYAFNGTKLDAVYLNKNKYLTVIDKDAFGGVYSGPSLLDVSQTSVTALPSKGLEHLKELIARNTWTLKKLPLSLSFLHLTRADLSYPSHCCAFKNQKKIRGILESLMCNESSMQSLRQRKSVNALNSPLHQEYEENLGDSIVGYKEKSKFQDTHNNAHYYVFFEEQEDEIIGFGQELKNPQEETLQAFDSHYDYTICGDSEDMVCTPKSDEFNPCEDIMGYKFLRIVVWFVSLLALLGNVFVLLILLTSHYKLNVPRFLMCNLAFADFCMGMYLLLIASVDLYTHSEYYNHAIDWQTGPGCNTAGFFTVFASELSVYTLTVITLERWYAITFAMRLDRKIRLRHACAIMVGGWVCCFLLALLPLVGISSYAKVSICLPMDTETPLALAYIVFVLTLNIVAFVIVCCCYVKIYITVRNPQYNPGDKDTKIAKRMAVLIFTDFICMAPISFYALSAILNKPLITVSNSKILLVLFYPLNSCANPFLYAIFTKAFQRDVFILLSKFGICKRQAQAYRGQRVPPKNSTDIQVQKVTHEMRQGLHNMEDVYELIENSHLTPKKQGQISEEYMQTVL
Chain of Thyrotropin-releasing hormone receptor (Homo sapiens) (P34981 whole entry, looked up): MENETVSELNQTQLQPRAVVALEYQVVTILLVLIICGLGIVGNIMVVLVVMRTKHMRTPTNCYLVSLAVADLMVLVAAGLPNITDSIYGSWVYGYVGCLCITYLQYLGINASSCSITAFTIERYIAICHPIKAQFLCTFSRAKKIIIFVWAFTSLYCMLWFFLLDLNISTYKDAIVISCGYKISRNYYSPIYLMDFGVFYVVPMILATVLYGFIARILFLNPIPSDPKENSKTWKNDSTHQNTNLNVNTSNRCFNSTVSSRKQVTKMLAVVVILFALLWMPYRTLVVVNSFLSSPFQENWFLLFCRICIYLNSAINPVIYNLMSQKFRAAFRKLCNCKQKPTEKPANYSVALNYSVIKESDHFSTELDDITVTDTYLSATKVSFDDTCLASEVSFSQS
Chain of Androgen receptor (Homo sapiens) (P10275 whole entry, looked up): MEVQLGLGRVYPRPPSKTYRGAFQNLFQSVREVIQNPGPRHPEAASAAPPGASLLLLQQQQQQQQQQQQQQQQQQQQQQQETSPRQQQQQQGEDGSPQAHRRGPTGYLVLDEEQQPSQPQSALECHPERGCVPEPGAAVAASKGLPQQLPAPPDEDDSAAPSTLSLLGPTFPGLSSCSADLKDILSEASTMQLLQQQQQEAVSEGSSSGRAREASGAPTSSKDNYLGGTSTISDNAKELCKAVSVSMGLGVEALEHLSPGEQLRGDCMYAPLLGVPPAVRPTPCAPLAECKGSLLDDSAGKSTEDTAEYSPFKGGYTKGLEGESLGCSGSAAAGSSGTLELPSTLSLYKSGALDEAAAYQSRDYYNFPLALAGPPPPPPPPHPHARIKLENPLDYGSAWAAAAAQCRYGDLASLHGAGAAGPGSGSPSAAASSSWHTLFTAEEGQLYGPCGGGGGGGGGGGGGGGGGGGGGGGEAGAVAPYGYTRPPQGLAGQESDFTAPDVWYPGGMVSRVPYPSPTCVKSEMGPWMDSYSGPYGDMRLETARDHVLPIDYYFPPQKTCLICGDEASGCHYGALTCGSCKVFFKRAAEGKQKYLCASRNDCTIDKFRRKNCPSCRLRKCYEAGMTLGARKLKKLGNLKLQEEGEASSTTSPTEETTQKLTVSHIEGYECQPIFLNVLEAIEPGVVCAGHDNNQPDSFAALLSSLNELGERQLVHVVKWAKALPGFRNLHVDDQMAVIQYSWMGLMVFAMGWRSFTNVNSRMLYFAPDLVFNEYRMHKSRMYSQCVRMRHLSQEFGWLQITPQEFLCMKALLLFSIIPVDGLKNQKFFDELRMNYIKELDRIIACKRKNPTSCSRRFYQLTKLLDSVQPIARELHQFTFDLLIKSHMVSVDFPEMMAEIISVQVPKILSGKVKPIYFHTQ

For the molecule `COc1cc(C(=O)OCCCN2CCCN(CCCOC(=O)c3cc(OC)c(OC)c(OC)c3)CC2)cc(OC)c1OC`, the Potency in [1] was 6.68 µM (active); in assay [4] it was 23.7 µM (active); in assay [9] it was 13.3 µM (active). In addition, the Potency result in assay [2], in [3], in [5], in assay [6], in assay [7] and in assay [8] was “inactive” throughout. For the same molecule, the Potency result in assay [10], in [11], in assay [12], in [13], in assay [15] and in [17] was “inactive” in each case. For the same molecule, the molecule was classed as inactive in assay [14] and in assay [16].
For `OC(CN1CCC(Cc2ccc(F)cc2)CC1)c1ccc(Cl)cc1` (stereo not given), the Potency in [1] is 23.7 µM (active). In addition, the Potency result in assay [2], in assay [3], in [4], in [5], in assay [18] and in assay [9] was “inactive” each time. Also, the Potency result in [11], in [12], in [13] and in assay [17] was “inactive” each time. Besides, the result in assay [14] and in [16] was inactive.
As to `O=C(O)CNCC(=O)O`, the activity change, negative = inhibition is 8.21% [at 8.39 µM] in assay [1], -1.17% [at 8.39 µM] in assay [8] and 1.55% [at 8.39 µM] in assay [10]. The activation in assay [2] was 0.711% [at 8.39 µM]; in assay [5], 3.52% [at 8.39 µM]; in [6] it was -1.55% [at 8.39 µM]; in assay [19], 1.22% [at 8.39 µM]; in [15], 6.59% [at 6.97 µM]; in assay [17] it was 0.139% [at 5.23 µM]. The activity, negative = inhibition in assay [3] was 5.13% [at 8.39 µM]. Further, the activity change, negative = cytotoxicity in [4] is 12.4% [at 8.39 µM]; in assay [18], -2.7% [at 8.39 µM]; in assay [9], -4.75% [at 8.39 µM]; in assay [11] it was -2.59% [at 8.39 µM]; in assay [12], 20.3% [at 8.39 µM]; in [14], -7.04% [at 6.97 µM]. The cAMP activity change in assay [7] is 0.505% [at 8.39 µM, hits give high values]. In [13], the viability change, negative = cytotoxic was 10.5% [at 6.97 µM].
Regarding `CCCCCCCCCc1ccc(OCCOCCO)cc1`, the Potency in assay [1] is 8.1 µM (active); in [20], 5.74 µM (active); in [4], 20.4 µM (active); in assay [8], 25.6 µM (active); in assay [9], 22.8 µM (active); in [10] it was 12.8 µM (active). Moreover, in [13], the Potency is 18.3 µM (active). The Potency result in assay [2], in [5], in [7], in [15] and in assay [17] was “inactive” throughout. In addition, the result in assay [16] was inactive.
Regarding `S=C([S-])NCCNC(=S)[S-].[Mn+2]`, the Potency result in assay [1], in [2], in assay [3], in assay [20], in assay [18] and in assay [7] was “inactive” each time. Besides, the Potency entry in assay [8], in [9], in assay [19], in [13] and in assay [15] was “inactive” each time. Besides, the call in assay [14] was inactive.
In the case of `C=CC(=O)OCCOc1ccccc1`, the Potency in assay [1] was 61.1 µM (active). Further, the Potency result in [2], in [3], in assay [20], in [7], in assay [8] and in assay [9] was “inactive” throughout. Further, the Potency entry in [19], in assay [10], in assay [11], in assay [12], in assay [13] and in [15] was “inactive” throughout. In addition, in assay [17], the Potency entry was “inactive”. Further, the call in assay [14] and in assay [16] was inactive.
Regarding `CCC(=O)O[C@]1(C(=O)CCl)[C@@H](C)C[C@H]2[C@@H]3CCC4=CC(=O)C=C[C@]4(C)[C@@]3(F)[C@@H](O)C[C@@]21C`, the Potency result in [1], in assay [2], in assay [20], in [18], in [6] and in assay [7] was “inactive” throughout. In addition, the Potency entry in assay [9], in assay [10], in assay [11], in assay [12], in assay [13] and in [15] was “inactive” each time. Besides, in [17], the Potency entry is “inactive”. Besides, the Potency in [3] is 29.8 µM (active); in assay [5] it was 0.7 nM (active). Also, the call in assay [14] was inactive.
